Results published in PubChem BioAssay (NCATS).
Results filed as inconclusive are left out. Entries that show only a call come without a potency. Calls of active or inactive are those of the source. Calls come from the whole dose curve; as a rule, active = well fitted inhibition curve with a large enough effect; inconclusive = small, poorly fitted or top-dose-only effect; inactive = flat fitted curve, though single readings scatter.

Assays:
Assay in all cases: qHTS profiling for inhibitors of Plasmodium falciparum proliferation (AID 504749); note: nearly all actives have a fitted effect of over 60% in size
Conditions in all cases: P. falciparum in erythrocytes, SYBR Green DNA, 72 h; series mostly up to 28.7 µM
[1] = system: CP260
Method in brief: (§1)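 In a 72 h erythrocytic culture (37 C, humidified, 5% CO2) at 2.5% hematocrit and 0.3% starting parasitemia, compounds were tested; SYBR Green I in detergent lysis buffer stained parasite DNA overnight.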

[2] = system: CP262
Method in brief: as §1

[3] = system: CP265
Method in brief: as §1

[4] = system: CP266
Method in brief: as §1

[5] = system: CP268
Method in brief: as §1

[6] = system: CP269
Method in brief: as §1

[7] = system: CP286
Method in brief: as §1

[8] = system: CP291
Method in brief: as §1

[9] = system: CP297
Method in brief: as §1

[10] = system: CP305
Method in brief: as §1

[11] = system: CP315
Method in brief: as §1

[12] = system: CP325
Method in brief: as §1

[13] = system: CP329
Method in brief: as §1

[14] = system: CP335
Method in brief: as §1

[15] = system: DFO2036
Method in brief: as §1

[16] = system: ECU
Method in brief: as §1

[17] = system: DIV14
Method in brief: as §1

[18] = system: DIV30
Method in brief: as §1

[19] = system: Dd2
Method in brief: as §1

[20] = system: DIV17
Method in brief: as §1
Potency is the fitted concentration of half-maximal effect.

CCC(=O)O[C@@](Cc1ccccc1)(c1ccccc1)[C@@H](C)CN(C)C
Potency [1]: inactive
Potency [2]: inactive
Potency [3]: inactive
Potency [4]: inactive
Potency [5]: inactive
Potency [6]: inactive
Potency [7]: inactive
Potency [8]: inactive
Potency [9]: inactive
Potency [10]: inactive
Potency [11]: inactive
Potency [12]: inactive
Potency [13]: inactive
Potency [14]: inactive
Potency [15]: inactive
Potency [16]: inactive

CCC1(c2ccccc2)C(=O)NC(=O)N(C(=O)c2ccccc2)C1=O (stereo not drawn)
Potency [1]: inactive
Potency [2]: inactive
Potency [3]: inactive
Potency [4]: inactive
Potency [5]: inactive
Potency [6]: inactive
Potency [7]: inactive
Potency [8]: inactive
Potency [9]: inactive
Potency [10]: inactive
Potency [11]: inactive
Potency [12]: inactive
Potency [13]: inactive
Potency [14]: inactive
Potency [15]: inactive
Potency [17]: inactive
Potency [18]: inactive
Potency [19]: inactive
Potency [16]: inactive

O=CC=O
Potency [1]: inactive
Potency [2]: inactive
Potency [3]: inactive
Potency [4]: inactive
Potency [5]: inactive
Potency [6]: inactive
Potency [7]: inactive
Potency [8]: inactive
Potency [9]: inactive
Potency [10]: inactive
Potency [11]: inactive
Potency [12]: inactive
Potency [13]: inactive
Potency [14]: inactive
Potency [15]: inactive
Potency [17]: inactive
Potency [20]: inactive
Potency [18]: inactive
Potency [19]: inactive
Potency [16]: inactive

CCC1C(C)=NN=C(c2ccc(OC)c(OC)c2)c2cc(OC)c(OC)cc21 (stereo not drawn)
Potency [1]: inactive
Potency [2]: inactive
Potency [3]: inactive
Potency [4]: inactive
Potency [5]: inactive
Potency [6]: inactive
Potency [8]: inactive
Potency [10]: inactive
Potency [11]: inactive
Potency [12]: inactive
Potency [13]: inactive
Potency [14]: inactive
Potency [15]: inactive
Potency [18]: inactive
Potency [19]: inactive

CCCCCCCCOC(=O)c1ccccc1C(=O)OCCCCCCCC
Potency [1]: inactive
Potency [2]: inactive
Potency [3]: inactive
Potency [4]: inactive
Potency [5]: inactive
Potency [6]: inactive
Potency [7]: inactive
Potency [8]: inactive
Potency [9]: inactive
Potency [10]: inactive
Potency [11]: inactive
Potency [12]: inactive
Potency [13]: inactive
Potency [14]: inactive
Potency [15]: inactive
Potency [17]: inactive
Potency [20]: inactive
Potency [18]: inactive
Potency [19]: inactive
Potency [16]: inactive

c1cc2c(c(NC3=NCCN3)c1)CCCC2
Potency [1]: inactive
Potency [2]: inactive
Potency [3]: inactive
Potency [4]: inactive
Potency [7]: inactive
Potency [12]: inactive
Potency [14]: inactive
Potency [15]: inactive
Potency [17]: 15.1 µM (active)
Potency [19]: inactive
Potency [16]: inactive

CC(=O)OO
Potency [1]: inactive
Potency [2]: inactive
Potency [3]: inactive
Potency [4]: inactive
Potency [5]: inactive
Potency [6]: inactive
Potency [7]: inactive
Potency [8]: inactive
Potency [9]: inactive
Potency [10]: inactive
Potency [11]: inactive
Potency [12]: inactive
Potency [13]: inactive
Potency [14]: inactive
Potency [15]: inactive
Potency [17]: inactive
Potency [20]: inactive
Potency [18]: inactive
Potency [19]: inactive
Potency [16]: inactive

CCC1(c2ccccc2)C(=O)NC(=O)NC1=O
Potency [1]: inactive
Potency [2]: inactive
Potency [3]: inactive
Potency [4]: inactive
Potency [5]: inactive
Potency [6]: inactive
Potency [7]: inactive
Potency [8]: inactive
Potency [9]: inactive
Potency [10]: inactive
Potency [11]: inactive
Potency [12]: inactive
Potency [13]: inactive
Potency [14]: inactive
Potency [15]: inactive
Potency [17]: inactive
Potency [20]: inactive
Potency [18]: inactive
Potency [19]: inactive
Potency [16]: inactive

ClC1C(Cl)C(Cl)C(Cl)C(Cl)C1Cl (stereo not drawn)
Potency [1]: inactive
Potency [2]: inactive
Potency [3]: inactive
Potency [4]: inactive
Potency [5]: inactive
Potency [6]: inactive
Potency [7]: inactive
Potency [8]: inactive
Potency [9]: inactive
Potency [10]: inactive
Potency [11]: inactive
Potency [12]: inactive
Potency [13]: inactive
Potency [14]: inactive
Potency [15]: inactive
Potency [20]: inactive
Potency [18]: inactive
Potency [19]: inactive
Potency [16]: inactive

C=CCN(C1=NCCN1)c1c(Cl)cccc1Cl
Potency [1]: inactive
Potency [2]: inactive
Potency [3]: inactive
Potency [4]: inactive
Potency [5]: inactive
Potency [6]: inactive
Potency [7]: inactive
Potency [9]: inactive
Potency [10]: inactive
Potency [11]: inactive
Potency [12]: inactive
Potency [13]: inactive
Potency [14]: inactive
Potency [15]: inactive
Potency [17]: inactive
Potency [20]: inactive
Potency [18]: inactive
Potency [19]: inactive
Potency [16]: inactive

CC(C)Nc1ccc(Nc2ccccc2)cc1
Potency [1]: 5.62 µM (active)
Potency [2]: 4.78 µM (active)
Potency [3]: 11.2 µM (active)
Potency [4]: 8.49 µM (active)
Potency [5]: 10.7 µM (active)
Potency [6]: 6.75 µM (active)
Potency [7]: 8.91 µM (active)
Potency [8]: 15.1 µM (active)
Potency [9]: 4.78 µM (active)
Potency [10]: 13.5 µM (active)
Potency [11]: 4.78 µM (active)
Potency [12]: 6.01 µM (active)
Potency [13]: 6.01 µM (active)
Potency [15]: 5.01 µM (active)
Potency [17]: 12 µM (active)
Potency [20]: 13.5 µM (active)
Potency [18]: 4.78 µM (active)
Potency [19]: 10 µM (active)
Potency [16]: 11.2 µM (active)

O=c1[nH]c(=O)n(Cl)c(=O)n1Cl
Potency [1]: inactive
Potency [2]: inactive
Potency [3]: inactive
Potency [4]: inactive
Potency [5]: inactive
Potency [6]: inactive
Potency [7]: inactive
Potency [8]: inactive
Potency [9]: inactive
Potency [10]: inactive
Potency [11]: inactive
Potency [12]: inactive
Potency [13]: inactive
Potency [14]: inactive
Potency [15]: inactive
Potency [17]: inactive
Potency [20]: inactive
Potency [18]: inactive
Potency [19]: inactive
Potency [16]: inactive

CCC1(C)CC(=O)NC(=O)C1
Potency [1]: inactive
Potency [2]: inactive
Potency [3]: inactive
Potency [4]: inactive
Potency [5]: inactive
Potency [6]: inactive
Potency [7]: inactive
Potency [8]: inactive
Potency [9]: inactive
Potency [10]: inactive
Potency [11]: inactive
Potency [12]: inactive
Potency [13]: inactive
Potency [14]: inactive
Potency [15]: inactive
Potency [17]: inactive
Potency [20]: inactive
Potency [18]: inactive
Potency [19]: inactive
Potency [16]: inactive
